What was measured:
Assay in all cases: DAPPL (digital affinity profiling via proximity ligation, sequencing); 10 mM Tris-HCl pH 7.5, 50 mM NaCl, 1 mM DTT, 4% glycerol, room temperature, 30 min; GST-TFs on glutathione beads, 16-mer random dsDNA library, 0.1% formaldehyde crosslink after washing; high values mean tight binding
Conditions in all cases: protein: recombinant; tags: N-terminal GST; dsDNA, one strand shown
ELK1 = molecular target: T1, ELK1 (Homo sapiens, UniProt P19419 1-428)
T1 sequence: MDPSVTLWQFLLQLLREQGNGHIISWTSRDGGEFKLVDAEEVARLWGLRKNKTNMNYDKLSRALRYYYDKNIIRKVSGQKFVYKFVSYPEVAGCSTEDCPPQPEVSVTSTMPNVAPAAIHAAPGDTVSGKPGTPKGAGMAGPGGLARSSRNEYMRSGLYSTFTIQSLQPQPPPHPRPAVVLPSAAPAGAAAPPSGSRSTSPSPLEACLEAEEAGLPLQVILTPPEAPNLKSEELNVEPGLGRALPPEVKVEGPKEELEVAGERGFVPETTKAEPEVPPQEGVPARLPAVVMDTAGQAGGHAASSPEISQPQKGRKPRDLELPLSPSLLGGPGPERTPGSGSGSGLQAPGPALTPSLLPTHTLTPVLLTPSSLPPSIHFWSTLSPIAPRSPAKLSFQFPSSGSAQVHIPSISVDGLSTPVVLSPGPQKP
Procedure, shortened: (§1)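 The binding signal reported is, for every hexamer, its read frequency for a factor over its read frequency for the tag-only sample. Reads came from pools of yeast-expressed, GST-fused human transcription factors on glutathione beads, barcoded with DNA and mixed with that sample, which were incubated with 200 nmole of a random double-stranded 16-mer DNA library in Tris/NaCl/DTT/glycerol buffer at room temperature for 30 min. After washing, the pools were crosslinked with 0.1% formaldehyde, proximity-ligated with BsaI/T4 ligase for 1 h at 37 °C, PCR-amplified and sequenced on an Illumina NextSeq500.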

GABPA = molecular target: T2, GABPA (Homo sapiens, UniProt Q06546 1-454)
T2 sequence: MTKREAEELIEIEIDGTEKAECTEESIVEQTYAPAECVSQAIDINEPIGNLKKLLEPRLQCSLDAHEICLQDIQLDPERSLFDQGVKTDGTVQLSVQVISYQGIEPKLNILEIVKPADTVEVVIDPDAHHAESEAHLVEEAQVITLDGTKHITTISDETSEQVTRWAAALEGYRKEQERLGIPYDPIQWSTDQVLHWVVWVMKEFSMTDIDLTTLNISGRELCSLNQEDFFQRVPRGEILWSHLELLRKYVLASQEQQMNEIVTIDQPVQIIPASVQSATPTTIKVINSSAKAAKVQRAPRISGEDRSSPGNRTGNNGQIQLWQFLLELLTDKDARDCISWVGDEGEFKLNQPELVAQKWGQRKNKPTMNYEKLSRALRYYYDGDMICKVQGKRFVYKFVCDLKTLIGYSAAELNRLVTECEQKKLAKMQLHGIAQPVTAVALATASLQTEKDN
Procedure, shortened: as §1

ERG = molecular target: T3, ERG (Homo sapiens, UniProt P11308 1-479)
T3 sequence: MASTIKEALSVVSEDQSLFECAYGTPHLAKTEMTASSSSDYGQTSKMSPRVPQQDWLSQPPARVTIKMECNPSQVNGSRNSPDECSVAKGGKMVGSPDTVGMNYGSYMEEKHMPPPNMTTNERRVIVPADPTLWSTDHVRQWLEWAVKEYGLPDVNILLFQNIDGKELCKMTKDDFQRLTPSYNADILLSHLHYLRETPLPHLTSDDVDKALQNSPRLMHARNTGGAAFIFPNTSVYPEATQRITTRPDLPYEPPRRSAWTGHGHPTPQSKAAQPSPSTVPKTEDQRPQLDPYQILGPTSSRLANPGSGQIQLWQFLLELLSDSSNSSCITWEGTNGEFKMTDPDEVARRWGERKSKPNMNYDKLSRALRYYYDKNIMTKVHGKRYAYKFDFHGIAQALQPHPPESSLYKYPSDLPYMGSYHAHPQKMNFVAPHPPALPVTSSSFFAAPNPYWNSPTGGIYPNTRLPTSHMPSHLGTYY
Procedure, shortened: as §1

EHF = molecular target: T4, EHF (Homo sapiens, UniProt Q9NZC4 1-300)
T4 sequence: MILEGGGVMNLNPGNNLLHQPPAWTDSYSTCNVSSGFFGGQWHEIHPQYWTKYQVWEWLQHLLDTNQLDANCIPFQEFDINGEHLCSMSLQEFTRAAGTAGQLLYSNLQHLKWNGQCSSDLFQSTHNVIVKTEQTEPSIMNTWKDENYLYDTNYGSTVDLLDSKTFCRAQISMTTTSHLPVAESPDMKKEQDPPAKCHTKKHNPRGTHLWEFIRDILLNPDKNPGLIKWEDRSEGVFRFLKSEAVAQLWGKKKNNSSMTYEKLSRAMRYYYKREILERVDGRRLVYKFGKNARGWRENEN
Procedure, shortened: as §1

SPIB = SPIB (Homo sapiens, UniProt Q01892 1-262)
Procedure, shortened: as §1

ETV5 = ETV5 (Homo sapiens, UniProt P41161 1-510)
Procedure, shortened: as §1

ETV2 = molecular target: T5, ETV2 (Homo sapiens, UniProt O00321 1-342)
T5 sequence: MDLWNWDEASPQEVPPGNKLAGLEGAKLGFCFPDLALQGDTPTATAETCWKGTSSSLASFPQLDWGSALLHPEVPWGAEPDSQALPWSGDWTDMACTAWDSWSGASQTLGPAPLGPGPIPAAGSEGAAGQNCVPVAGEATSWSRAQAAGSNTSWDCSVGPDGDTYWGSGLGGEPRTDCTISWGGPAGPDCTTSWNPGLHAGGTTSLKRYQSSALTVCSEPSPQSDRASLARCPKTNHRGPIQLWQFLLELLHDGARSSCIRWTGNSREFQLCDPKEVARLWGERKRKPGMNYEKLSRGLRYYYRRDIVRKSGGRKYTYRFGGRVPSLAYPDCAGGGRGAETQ
Procedure, shortened: as §1

ELF3 = molecular target: T6, ELF3 (Homo sapiens, UniProt P78545 1-371)
T6 sequence: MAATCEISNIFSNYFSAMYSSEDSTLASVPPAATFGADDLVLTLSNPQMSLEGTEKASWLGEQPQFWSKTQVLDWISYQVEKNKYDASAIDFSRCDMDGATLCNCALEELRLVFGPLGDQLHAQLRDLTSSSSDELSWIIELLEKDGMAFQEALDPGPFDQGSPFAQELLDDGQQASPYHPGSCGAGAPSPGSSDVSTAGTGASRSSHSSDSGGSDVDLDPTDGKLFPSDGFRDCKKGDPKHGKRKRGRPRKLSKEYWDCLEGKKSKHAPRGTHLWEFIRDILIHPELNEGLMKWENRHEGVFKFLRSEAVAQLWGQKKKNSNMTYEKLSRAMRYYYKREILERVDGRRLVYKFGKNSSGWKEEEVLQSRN
Procedure, shortened: as §1

ERF = molecular target: T7, ERF (Homo sapiens, UniProt P50548 1-548)
T7 sequence: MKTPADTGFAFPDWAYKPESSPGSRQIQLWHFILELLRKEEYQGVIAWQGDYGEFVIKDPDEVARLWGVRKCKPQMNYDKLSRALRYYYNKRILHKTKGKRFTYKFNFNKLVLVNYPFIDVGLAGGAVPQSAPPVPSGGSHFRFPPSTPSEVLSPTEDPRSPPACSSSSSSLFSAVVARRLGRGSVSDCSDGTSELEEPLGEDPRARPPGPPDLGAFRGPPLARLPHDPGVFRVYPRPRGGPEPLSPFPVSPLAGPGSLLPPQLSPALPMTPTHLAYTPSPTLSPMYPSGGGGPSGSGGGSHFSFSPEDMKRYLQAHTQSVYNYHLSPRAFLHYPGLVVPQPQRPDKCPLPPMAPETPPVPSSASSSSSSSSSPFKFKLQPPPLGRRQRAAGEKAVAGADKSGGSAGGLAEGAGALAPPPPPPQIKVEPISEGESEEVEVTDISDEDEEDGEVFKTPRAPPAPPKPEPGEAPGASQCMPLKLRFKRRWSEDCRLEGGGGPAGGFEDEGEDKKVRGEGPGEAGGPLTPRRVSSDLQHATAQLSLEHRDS
Procedure, shortened: as §1

ETS2 = molecular target: T8, ETS2 (Homo sapiens, UniProt P15036 1-469)
T8 sequence: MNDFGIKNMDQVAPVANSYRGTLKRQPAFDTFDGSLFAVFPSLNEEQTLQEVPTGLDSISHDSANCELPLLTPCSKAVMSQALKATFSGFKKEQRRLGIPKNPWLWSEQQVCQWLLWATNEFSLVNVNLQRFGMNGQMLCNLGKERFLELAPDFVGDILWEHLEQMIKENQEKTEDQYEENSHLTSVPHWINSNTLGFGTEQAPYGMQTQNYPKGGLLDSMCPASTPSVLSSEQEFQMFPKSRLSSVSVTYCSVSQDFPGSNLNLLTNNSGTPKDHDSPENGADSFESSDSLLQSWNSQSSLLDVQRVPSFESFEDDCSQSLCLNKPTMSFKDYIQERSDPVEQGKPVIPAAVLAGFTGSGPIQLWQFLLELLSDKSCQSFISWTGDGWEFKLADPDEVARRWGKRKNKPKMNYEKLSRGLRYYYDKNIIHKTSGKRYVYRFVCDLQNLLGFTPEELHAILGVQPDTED
Procedure, shortened: as §1

SPDEF = molecular target: T9, SPDEF (Homo sapiens, UniProt O95238 1-335)
T9 sequence: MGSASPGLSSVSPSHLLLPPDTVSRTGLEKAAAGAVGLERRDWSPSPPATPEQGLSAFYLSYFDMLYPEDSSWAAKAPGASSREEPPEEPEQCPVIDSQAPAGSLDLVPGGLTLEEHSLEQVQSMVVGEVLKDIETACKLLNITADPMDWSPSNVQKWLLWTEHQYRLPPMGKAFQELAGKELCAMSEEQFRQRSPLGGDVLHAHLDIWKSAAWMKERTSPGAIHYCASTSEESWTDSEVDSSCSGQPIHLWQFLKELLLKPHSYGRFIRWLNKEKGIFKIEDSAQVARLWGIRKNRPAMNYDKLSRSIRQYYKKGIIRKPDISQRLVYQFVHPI
Procedure, shortened: as §1

ETV7 = molecular target: T10, ETV7 (Homo sapiens, UniProt Q9Y603 1-341)
T10 sequence: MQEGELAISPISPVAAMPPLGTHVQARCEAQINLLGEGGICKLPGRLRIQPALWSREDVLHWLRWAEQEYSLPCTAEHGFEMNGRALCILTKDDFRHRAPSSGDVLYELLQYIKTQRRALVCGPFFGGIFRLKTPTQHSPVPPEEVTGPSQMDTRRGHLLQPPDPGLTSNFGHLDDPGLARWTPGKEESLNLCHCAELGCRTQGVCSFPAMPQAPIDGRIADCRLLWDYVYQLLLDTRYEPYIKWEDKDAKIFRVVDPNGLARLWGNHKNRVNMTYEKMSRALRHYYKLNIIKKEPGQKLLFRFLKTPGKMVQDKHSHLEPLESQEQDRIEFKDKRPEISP
Procedure, shortened: as §1

ETV6 = ETV6 (Homo sapiens, UniProt P41212 1-452)
Procedure, shortened: as §1

Sequence of ETV6 (P41212 whole entry): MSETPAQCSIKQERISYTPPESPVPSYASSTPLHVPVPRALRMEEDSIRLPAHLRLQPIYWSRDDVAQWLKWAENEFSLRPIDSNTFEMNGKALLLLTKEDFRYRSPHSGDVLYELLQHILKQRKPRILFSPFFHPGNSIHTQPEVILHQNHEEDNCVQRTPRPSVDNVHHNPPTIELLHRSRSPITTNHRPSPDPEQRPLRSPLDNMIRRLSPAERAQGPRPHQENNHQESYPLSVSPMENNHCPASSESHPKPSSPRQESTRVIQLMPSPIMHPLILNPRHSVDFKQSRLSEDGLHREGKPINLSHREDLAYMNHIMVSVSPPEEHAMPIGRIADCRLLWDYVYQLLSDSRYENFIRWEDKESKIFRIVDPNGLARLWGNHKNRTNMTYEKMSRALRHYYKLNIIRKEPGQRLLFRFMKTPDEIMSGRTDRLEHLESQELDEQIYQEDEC
Sequence of SPIB (Q01892 whole entry): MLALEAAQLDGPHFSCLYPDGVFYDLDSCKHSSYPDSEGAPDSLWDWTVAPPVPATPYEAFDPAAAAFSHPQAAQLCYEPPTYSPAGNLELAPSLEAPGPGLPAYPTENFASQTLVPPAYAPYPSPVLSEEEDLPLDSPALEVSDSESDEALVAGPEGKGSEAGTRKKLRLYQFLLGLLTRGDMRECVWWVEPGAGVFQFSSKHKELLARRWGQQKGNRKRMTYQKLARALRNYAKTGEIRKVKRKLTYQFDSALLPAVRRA
Sequence of ETV5 (P41161 whole entry): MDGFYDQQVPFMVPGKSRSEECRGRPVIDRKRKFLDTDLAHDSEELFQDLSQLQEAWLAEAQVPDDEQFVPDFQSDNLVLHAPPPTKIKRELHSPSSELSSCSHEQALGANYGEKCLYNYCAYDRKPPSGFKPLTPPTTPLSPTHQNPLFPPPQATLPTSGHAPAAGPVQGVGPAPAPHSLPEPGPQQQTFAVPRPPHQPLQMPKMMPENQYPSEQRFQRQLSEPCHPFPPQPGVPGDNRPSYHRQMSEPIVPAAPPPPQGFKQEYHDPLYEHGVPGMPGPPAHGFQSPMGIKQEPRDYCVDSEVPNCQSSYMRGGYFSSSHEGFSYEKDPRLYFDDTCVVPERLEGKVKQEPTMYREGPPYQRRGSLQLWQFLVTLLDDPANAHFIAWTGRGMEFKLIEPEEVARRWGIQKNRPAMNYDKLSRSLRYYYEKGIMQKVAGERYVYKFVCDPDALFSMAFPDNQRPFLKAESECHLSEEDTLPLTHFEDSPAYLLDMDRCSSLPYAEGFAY

TGGGAA
binding signal (ELK1): 1.08 fold enrichment (6-mer frequency, TF over GST control) | binding signal (GABPA): 1.05 fold enrichment (6-mer frequency, TF over GST control) | binding signal (ERG): 1.02 fold enrichment (6-mer frequency, TF over GST control) | binding signal (EHF): 1.04 fold enrichment (6-mer frequency, TF over GST control) | binding signal (SPIB): 1.05 fold enrichment (6-mer frequency, TF over GST control) | binding signal (ETV5): 1.04 fold enrichment (6-mer frequency, TF over GST control) | binding signal (ETV2): 1.02 fold enrichment (6-mer frequency, TF over GST control) | binding signal (ELF3): 1.13 fold enrichment (6-mer frequency, TF over GST control) | binding signal (ERF): 1.04 fold enrichment (6-mer frequency, TF over GST control) | binding signal (ETS2): 1.02 fold enrichment (6-mer frequency, TF over GST control) | binding signal (SPDEF): 1.01 fold enrichment (6-mer frequency, TF over GST control) | binding signal (ETV7): 1.09 fold enrichment (6-mer frequency, TF over GST control) | binding signal (ETV6): 1.17 fold enrichment (6-mer frequency, TF over GST control)

From article PMC7862700, “An all-to-all approach to the identification of sequence-specific readers for epigenetic DNA modifications on cytosine”
